# Measurements from PubChem BioAssay (Tox21).
# A number with no mark means an inactive call. Results filed as inconclusive are left out. A call without a number means that no potency is given here. The source made the active and inactive calls. Unless noted, the call rests on the fitted dose curve; in most records, active means well fitted curve in the direction sought with a large enough effect in the repeat runs; inconclusive means weak or mixed curves; inactive means no such curve, though single readings can be large; an effect the other way counts as inactive or inconclusive.
# Experiments:
# [1] = A CellTox Green Cytotoxicity Assay to monitor cytotoxicity in HEK293 cells - 32 hour (AID 1224881); further: nearly all actives have a fitted effect of over 40% in size
# Method in brief: (§1)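 Dead-cell fluorescence measured kinetically: asymmetric cyanine dye, HEK293, 600 cells/well, 5 h settle, 23 nL cpd/DMSO, 37 C, reads 0–40 h every 8 h.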
# [2] = A CellTox Green Cytotoxicity Assay to monitor cytotoxicity in HepG2 cells - 32 hour (AID 1224883); further: nearly all actives have a fitted effect of over 50% in size
# Method in brief: (§2)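 First, HepG2 cells (600/well) mixed with reagent were plated; second, after 5 h at 37 C they received compounds via pintool; third, fluorescence was measured at 0 h through 40 h at 8 h intervals.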
# [3] = A CellTox Green Cytotoxicity Assay to monitor cytotoxicity in HEK293 cells - 8 hour (AID 1224884); further: nearly all actives have a fitted effect of over 35% in size
# Method in brief: as §1
# [4] = qHTS RealTime-Glo MT Cell Viability Assay in HepG2 cells - 16 hour (AID 1224885); further: nearly all actives have a fitted effect of over 50% in size
# Method in brief: (§3)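 Luminescence read-out: viable HepG2 cells reduce a prosubstrate to a NanoLuc substrate, giving a signal proportional to live cell number. Reads taken at 0, 8, 16, 24, 32 and 40 h of compound exposure at 37 C.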
# [5] = qHTS RealTime-Glo MT Cell Viability Assay in HEK293 cells - 24 hour (AID 1224886); further: top concentration of the series differs between compounds; nearly all actives have a fitted effect of over 50% in size
# Method in brief: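 Nonlytic real-time viability readout: viable cells convert prosubstrate to NanoLuc substrate, giving luminescence proportional to live cell number. HEK293, 600 cells/well, compound added after 5 h, continuous culture at 37 C.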
# [6] = qHTS RealTime-Glo MT Cell Viability Assay in HEK293 cells - 8 hour (AID 1224887); further: top concentration of the series differs between compounds; nearly all actives have a fitted effect of over 50% in size
# Method in brief: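 600 HEK293 cells per well, dispensed already mixed with RealTime-Glo MT reagents. Compound dosing came 5 h later. The same wells were read for luminescence at 0, 8, 16, 24, 32 and 40 h of exposure at 37 C.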
# [7] = A CellTox Green Cytotoxicity Assay to monitor cytotoxicity in HEK293 cells - 16 hour (AID 1224888); further: nearly all actives have a fitted effect of over 35% in size
# Method in brief: as §1
# [8] = qHTS RealTime-Glo MT Cell Viability Assay in HepG2 cells - 0 hour (AID 1224889); further: nearly all actives have a fitted effect of over 50% in size
# Method in brief: as §3
# [9] = A CellTox Green Cytotoxicity Assay to monitor cytotoxicity in HepG2 cells - 8 hour (AID 1224890); further: nearly all actives have a fitted effect of over 45% in size
# Method in brief: as §2
# [10] = qHTS assay to identify small molecule antagonists of the estrogen receptor alpha (ER-alpha) signaling pathway using the BG1 cell line in the presence of 0.1 nM 17-beta-estradiol - cell viability counter screen (AID 1259241); further: nearly all actives have a fitted effect of over 40% in size; further: potency means the concentration at half of the fitted maximal effect
# Method in brief: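 Estradiol-stimulated (0.1 nM) VM7Luc4E2 cells exposed to compounds 22 hr; viability measured by fluorescence of cleaved CellTiter-Fluor substrate after 30 min.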
# [11] = qHTS assay to identify small molecule antagonists of the androgen receptor (AR) signaling pathway using the MDA cell line in the presence of 0.5 nM R1881 - cell viability counter screen (AID 1259242); further: nearly all actives have a fitted effect of over 45% in size
# Method in brief: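 qHTS format. MDA-kb2 (MMTV-luc, AR/GR responsive) + cpd + 0.5 nM R1881 final, 16 hr 37C/0% CO2 → CellTiter-Fluor 30 min → fluorescence intensity.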
# [12] = molecular target: Estrogen receptor (Homo sapiens) (UniProt P03372); test: qHTS assay to identify small molecule antagonists of the estrogen receptor alpha (ER-alpha) signaling pathway using the BG1 cell line in the presence of 0.1 nM 17-beta-estradiol (AID 1259244); further: nearly all actives have a fitted effect of over 50% in size
# Method in brief: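 Reporter is a stably transfected luciferase under four estrogen responsive elements in VM7Luc4E2 cells expressing native full-length ER-alpha; inhibition of 0.1 nM (final) 17beta-estradiol-driven signal over 22 h is read by luminescence.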
# [13] = qHTS assay to identify small molecule phospholipidosis (PLD) inducers (AID 1259344; active means well fitted curve in the direction sought with a large enough effect; an effect the other way counts as inactive or inconclusive)
# Method in brief: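 Image-based: LipidTOX Red pit count/intensity per well and per cell; HepG2, 24 h compound at 37 C, PFA fixation, Hoechst counterstain.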
# [14] = qHTS assay to identify small molecule HDAC inhibitors (AID 1259364); further: potency means the concentration at half of the fitted maximal effect;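 further: wild-type HCT-116 cells with endogenous class I/II HDAC activity; nearly all actives have a fitted effect of over 45% in size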
# Method in brief: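 Quantitative high-throughput format: overnight-seeded HCT-116 cells got compounds for 2 hr at 37C; HDAC-Glo I/II reagent added, 30 min RT, luminescence measured.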
# [15] = qHTS assay to identify small molecule HDAC inhibitors - cell viability counter screen (AID 1259365)
# Method in brief: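 After overnight seeding at 1,500 cells per well, wild-type HCT-116 cultures took up compounds in DMSO for 2hr at 37 C. Viable cell content came from luminescence with CellTiter-Glo.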
# [16] = qHTS assay to identify small molecule agonists of the sonic hedgehog signaling (Shh) pathway - cell viability counter screen (AID 1259366); further: nearly all actives have a fitted effect of over 50% in size
# Method in brief: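 Same-well cytotoxicity read. Gli1-Luc reporter 3T3 cells; compounds 24hr, 37C/5% CO2; CellTiter-Fluor fluorescence.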
# [17] = qHTS assay to identify small molecule antagonists of the sonic hedgehog signaling (Shh) pathway - cell viability counter screen (AID 1259367); further: nearly all actives have a fitted effect of over 55% in size
# Method in brief: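 Tox21 library chemicals were tested on a Gli1-Luc NIH/3T3 clone (2,000 cells/well) stimulated by conditioned medium; viability was quantified as fluorescence from CellTiter-Fluor reagent added at 23 hr.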
# [18] = qHTS assay to identify small molecule agonists of the sonic hedgehog signaling (Shh) pathway (AID 1259368; calls by dose curve;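 further: NIH/3T3-derived 3T3Gli1-Luc cells carrying a stable Gli1-driven firefly luciferase reporter; series mostly up to about 92 µM; nearly all actives have a fitted effect of over 15% in size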)
# Method in brief: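 Quantitative high-throughput format using a Gli1-driven firefly luciferase reporter line derived from NIH/3T3 cells. After a 24 hr compound treatment at 37 C and 5% CO2, luminescence reported Gli1 response element activity.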
# [19] = A CellTox Green Cytotoxicity Assay to monitor cytotoxicity in HepG2 cells - 0 hour (AID 1224882); further: nearly all actives have a fitted effect of over 35% in size
# Method in brief: as §2
# [20] = molecular target: Androgen receptor (Homo sapiens) (UniProt P10275); test: qHTS assay to identify small molecule antagonists of the androgen receptor (AR) signaling pathway using the MDA cell line in the presence of 0.5 nM R1881 (AID 1259243); further: nearly all actives have a fitted effect of over 50% in size
# Method in brief: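 Antagonist mode quantitative HTS in MDA-kb2 MMTV-luciferase cells, agonist R1881 at 0.5 nM final, 16 hr exposure at 37C and 0% CO2, luminescent detection.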
# Androgen receptor (Homo sapiens), sequence (P10275 whole entry, looked up): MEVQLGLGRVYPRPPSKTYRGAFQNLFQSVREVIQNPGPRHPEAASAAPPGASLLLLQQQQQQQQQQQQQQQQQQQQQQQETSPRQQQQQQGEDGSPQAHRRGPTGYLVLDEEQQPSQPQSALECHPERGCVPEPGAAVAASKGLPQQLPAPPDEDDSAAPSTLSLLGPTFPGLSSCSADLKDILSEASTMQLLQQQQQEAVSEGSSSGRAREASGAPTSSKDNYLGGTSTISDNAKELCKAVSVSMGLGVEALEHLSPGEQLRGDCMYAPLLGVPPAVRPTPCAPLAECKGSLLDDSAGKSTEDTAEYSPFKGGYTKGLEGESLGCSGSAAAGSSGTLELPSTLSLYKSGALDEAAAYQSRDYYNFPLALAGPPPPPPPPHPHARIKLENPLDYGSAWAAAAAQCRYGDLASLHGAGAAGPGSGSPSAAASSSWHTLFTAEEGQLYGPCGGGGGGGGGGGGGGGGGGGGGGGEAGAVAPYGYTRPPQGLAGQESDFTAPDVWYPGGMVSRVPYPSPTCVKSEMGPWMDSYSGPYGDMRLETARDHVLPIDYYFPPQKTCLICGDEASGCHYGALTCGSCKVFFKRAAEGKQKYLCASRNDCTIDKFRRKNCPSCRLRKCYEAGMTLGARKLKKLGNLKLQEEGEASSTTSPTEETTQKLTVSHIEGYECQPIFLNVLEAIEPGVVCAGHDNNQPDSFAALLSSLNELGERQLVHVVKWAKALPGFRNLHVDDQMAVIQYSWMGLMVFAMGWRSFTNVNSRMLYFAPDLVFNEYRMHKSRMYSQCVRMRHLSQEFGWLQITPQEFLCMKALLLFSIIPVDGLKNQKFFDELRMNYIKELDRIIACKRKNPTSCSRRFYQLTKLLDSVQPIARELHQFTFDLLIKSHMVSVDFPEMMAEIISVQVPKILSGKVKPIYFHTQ
# Estrogen receptor (Homo sapiens), sequence (P03372 whole entry, looked up): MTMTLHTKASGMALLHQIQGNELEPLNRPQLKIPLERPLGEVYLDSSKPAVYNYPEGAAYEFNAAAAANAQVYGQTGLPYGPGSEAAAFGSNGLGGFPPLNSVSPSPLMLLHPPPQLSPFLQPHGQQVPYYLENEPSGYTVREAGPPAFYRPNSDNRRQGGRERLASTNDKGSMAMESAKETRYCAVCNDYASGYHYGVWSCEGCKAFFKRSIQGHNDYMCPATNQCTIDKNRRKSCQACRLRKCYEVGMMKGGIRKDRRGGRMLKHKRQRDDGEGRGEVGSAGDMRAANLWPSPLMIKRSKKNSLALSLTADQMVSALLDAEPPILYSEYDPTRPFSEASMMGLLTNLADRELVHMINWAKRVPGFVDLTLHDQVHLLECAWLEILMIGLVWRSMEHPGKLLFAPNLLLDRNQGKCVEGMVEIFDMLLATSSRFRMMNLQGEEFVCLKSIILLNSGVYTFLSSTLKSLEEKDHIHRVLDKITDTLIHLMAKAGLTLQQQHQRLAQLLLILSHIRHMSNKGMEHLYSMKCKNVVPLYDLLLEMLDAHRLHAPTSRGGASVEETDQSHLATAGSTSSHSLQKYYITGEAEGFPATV
Compound,Potency [1],Potency [2],Potency [3],outcome [4],Potency [5],Potency [6],Potency [7],Potency [8],Potency [9],Potency [10],outcome [11],Potency [12],outcome [13],Potency [14],outcome [15],Potency [16],Potency [17],Potency [18],Potency [19],Potency [20]
CCCNC(C)(C)COC(=O)c1ccccc1,inactive,inactive,inactive,inactive,inactive,inactive,inactive,inactive,inactive,inactive,inactive,inactive,inactive,inactive,inactive,inactive,,,,
NC1=NCC2c3ccccc3Cc3ccccc3N12 (stereo not drawn),inactive,inactive,inactive,inactive,inactive,inactive,inactive,inactive,inactive,inactive,inactive,,inactive,inactive,inactive,,inactive,inactive,,
Nc1ccc(Oc2ccc(N)c(N)c2)cc1,inactive,,inactive,,,,inactive,,inactive,48.6 µM (active),inactive,inactive,,30.6 µM (active),inactive,,inactive,,inactive,
Cc1cccc(C)c1NC(=O)CN1CCCCCC1,inactive,inactive,inactive,inactive,inactive,inactive,inactive,inactive,inactive,,inactive,inactive,inactive,inactive,inactive,inactive,inactive,inactive,,
CC(C)(C)c1cccc(O)c1,inactive,,inactive,inactive,inactive,inactive,inactive,inactive,inactive,inactive,inactive,inactive,,inactive,inactive,inactive,inactive,inactive,inactive,inactive
OCc1c2ccccc2cc2ccccc12,inactive,inactive,inactive,inactive,,,inactive,inactive,inactive,,inactive,inactive,,inactive,inactive,,inactive,inactive,inactive,
CCCCC(CC)COC(=O)COc1cc(Cl)c(Cl)cc1Cl (stereo not drawn),inactive,inactive,inactive,inactive,inactive,inactive,inactive,inactive,inactive,inactive,inactive,inactive,,inactive,inactive,inactive,,inactive,,
CCCNC(C)C(=O)Nc1c(C)csc1C(=O)OC (stereo not drawn),inactive,inactive,inactive,inactive,inactive,inactive,inactive,inactive,inactive,inactive,inactive,inactive,inactive,inactive,inactive,inactive,,inactive,,
Cc1onc(-c2ccccc2)c1C(=O)Cl,inactive,,inactive,inactive,inactive,inactive,,inactive,,inactive,inactive,,,inactive,inactive,inactive,inactive,inactive,inactive,
O=Cc1ccc(O)c(O)c1O,inactive,,inactive,inactive,inactive,inactive,inactive,inactive,inactive,,inactive,,,inactive,inactive,,,inactive,inactive,inactive
CCN1CC(CCN2CCOCC2)C(c2ccccc2)(c2ccccc2)C1=O (stereo not drawn),inactive,inactive,inactive,inactive,inactive,inactive,inactive,inactive,inactive,inactive,inactive,,inactive,inactive,inactive,,,inactive,,
NCCCN1CCN(CCCN)CC1,inactive,,inactive,inactive,,inactive,inactive,inactive,inactive,,inactive,inactive,,inactive,inactive,,inactive,inactive,inactive,inactive
CCC1(C)NC(=O)NC1=O (stereo not drawn),inactive,,inactive,inactive,inactive,inactive,inactive,inactive,inactive,inactive,inactive,,,inactive,inactive,inactive,inactive,inactive,inactive,
CN1CCN(C2=Nc3ccccc3Oc3ccc(Cl)cc32)CC1,inactive,,inactive,inactive,inactive,inactive,inactive,inactive,inactive,inactive,inactive,inactive,inactive,inactive,inactive,,,inactive,inactive,
C[C@@H](N)C(=O)O,inactive,inactive,inactive,inactive,inactive,inactive,inactive,inactive,inactive,inactive,inactive,,inactive,inactive,inactive,inactive,inactive,inactive,,inactive
Cc1cc(NS(=O)(=O)c2ccc(N)cc2)nc(C)n1,inactive,,inactive,inactive,inactive,inactive,inactive,inactive,inactive,inactive,inactive,inactive,inactive,inactive,inactive,inactive,inactive,,inactive,
N#Cc1ccc(C(c2ccc(C#N)cc2)n2cncn2)cc1,inactive,inactive,inactive,inactive,inactive,inactive,inactive,inactive,inactive,inactive,inactive,inactive,inactive,inactive,inactive,inactive,inactive,inactive,,
